# Results as given in the supplement of paper PMC10338343.
# ± gives the standard deviation.
# System: EfPiwi piRISC loaded with piRNA #1 (26 nt)
# Assay: pre-steady-state target cleavage rate (min^-1); auxiliary factor: 500 nM Ephydatia muelleri Gtsf1; guide: piRNA #1 5'p-UGAGGUAGUAGGUUGUAUAGUAUCCA; MIWI and MILI are mouse PIWI proteins and EfPiwi is from a freshwater sponge; tags in brackets are library labels; higher = faster piRNA-guided slicing of the target
# Experimental: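 Cleave-'n-Seq: a library of target RNAs (target site in constant flanks) at […] was incubated with 1 nM active freshwater sponge Ephydatia fluviatilis Piwi piRISC (synthetic 5'-monophosphorylated piRNA guide) with or without 500 nM EmGtsf1 at 33 °C for 1 min to 16 h. Uncleaved targets were sequenced and the pooled three trials fitted to a burst-and-steady-state model to give the pre-steady-state cleavage rate (min^-1). Sequence is the target site only. Fits with R² ≤ 0 are excluded.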
row,Sequence,pre-steady-state target cleavage rate
1,GGAGACCAUACUAUACAAGCUACUUCCUCA,0.00551 ± 0.0027
2,GGAGAGGAUACUUUACAACCUACUACCUCA,0.00667 ± 0.0036
3,GGAGACCUAACUCAUACAACCUACUACCUCA,0.0159 ± 0.0089
4,GGAGAGGAUACUAUACAACCUACUACCCUCA,0.00508 ± 0.0022
5,GGAGACCAUACUAUACAACCUAGUAGCUCA,0.00225 ± 0.0017
6,GGAGACCUUACUAUACAUCCUACUACCUCA,0.00607 ± 0.0029
7,GGAGUGGAUACUAUACAACCUACAACGUCA,0.00302 ± 0.0017
8,GGAGACCUUACUAGACAACCUACUACCUCA,0.0104 ± 0.0051
9,GGAGAGGAUACUAUACAACCUCACUACCUCA,0.00378 ± 0.0026
10,GGAGACCUUACUAUACAACUUACUACCUCA,0.00902 ± 0.0051
11,GGAGACCUUACUAUACAACCUACUACCCA,0.00518 ± 0.0043
12,GGAGAGGAAACUAUACAUCCUACUACCUCA,0.00711 ± 0.0026
13,GGAGAGGAUACUAUACAACCUACUACCUACA,0.00995 ± 0.0044
14,GGAGACCUAACAUAUACAACCUACUACCUCA,0.0546 ± 0.02
15,GGAGUGGAAACAAUACAACCUACUACCUCA,0.00713 ± 0.0044
16,GGAGACCAUACUAUACAACACUACUACCUCA,0.00469 ± 0.0037
17,GGAGAGGAUUCUAUACAAGCUACUACCUCA,0.00384 ± 0.0028
18,GGAGACCAUUCUAUACAACCUACUACCUCA,0.0597 ± 0.02
19,GGAGACCAUACUAUACAAGCUACUACCUGA,0.00543 ± 0.0026
20,GGAGACGAUACUAUACAACCUACUUCGUCA,0.00672 ± 0.0024

row,Sequence,pre-steady-state target cleavage rate
1,GGAGAGGAACUAUACAACCUACUACCUCA,0.00746 ± 0.0049
2,GGAGACCAAACUAUACAACCUACUACCACA,0.00528 ± 0.0044
3,GGAGUGGAUACUAUACAACCUGCUACCUCA,0.0792 ± 0.029
4,GGAGUGGAUACUAAACAACCAACUACCUCA,0.0031 ± 0.0017
5,GGAGACCUAACUAUACAACCUACAACCUGA,0.00402 ± 0.0029
6,GGAGUGGAUACUAUACAAGCUAGUACCUCA,0.00287 ± 0.0014
7,GGAGACCUUACUAUACAACCUACUACGUCA,0.00584 ± 0.0027
8,GGAGACCAUACUAUACAACCUACGACCUCA,0.00282 ± 0.0019
9,GGAGAGUAUACUAUACAACCUACUACCUCA,0.0182 ± 0.0087
10,GGAGACGAUACUACACAACCUACUACCUCA,0.00692 ± 0.0032
11,GGAGACCUUACUAUACAACCACUACCUCA,0.0103 ± 0.0057
12,GGAGACGAUACUUUACAACCAACUACCUCA,0.00358 ± 0.0022
13,GGAGACCUAACUAUACAACCUACUACUCUCA,0.00491 ± 0.0044
14,GGAGACCUUACUGUACAACCUACUACCUCA,0.0146 ± 0.0073
15,GGAGACGAUUCUAUACAACCUAGUACCUCA,0.00392 ± 0.0022
16,GGAGACCUAUCAAUACAACCUACUACCUCA,0.00612 ± 0.0034
17,GGAGACGAUAGUAUACAACCUACUACCUCA,0.00758 ± 0.0036
18,GGAGUGGAUACUAUACAACCUACUCCUCA,0.00475 ± 0.0027
19,GGAGACCAUACUAUACAACCUACACCUCA,0.00776 ± 0.0044
20,GGAGACCUUACUAUACCAACCUACUACCUCA,0.00457 ± 0.0029
